# Experimental data published in the antibiotic and cytotoxicity screens of Wong et al. (2023).
# About 3,300 (8.5%) of roughly 39,000 compounds were called active. The entries come from a sample that favours actives as a whole.
# Test system: HepG2
# Test: cytotoxicity call (relative viability < 0.9)
# Settings: 10 µM
row,Structure (SMILES),cytotoxicity call
1,CCc1cccc(C(C)C)c1NC(=O)Nc1ccccc1,inactive
2,C[C@H](CO)N1C[C@H](C)[C@H](CN(C)C(=O)Nc2cccc(Cl)c2Cl)OCc2ccccc2-c2ccccc2C1=O,inactive
3,C[C@@H]1CN([C@H](C)CO)C(=O)c2cccc(NC(=O)Nc3ccc(F)cc3)c2O[C@H]1CN(C)Cc1ccc(Cl)c(Cl)c1,inactive
4,C[C@@H]1CN([C@@H](C)CO)C(=O)c2cc(NC(=O)Cc3ccccc3)ccc2O[C@@H](C)CCCCO[C@H]1CN(C)S(=O)(=O)c1cccs1,inactive
5,C[C@@H]1CN([C@@H](C)CO)S(=O)(=O)c2ccc(-c3cccc(C#N)c3)cc2O[C@H]1CN(C)C(=O)c1ccncc1,inactive
6,CC(=O)N1CCCC(=O)CC1,inactive
7,Fc1cccc2c(Cl)ccnc12,inactive
8,C=C1COC(=O)[C@@H]2[C@@H](CO)[C@@H](O)C[C@H]12,inactive
9,C[C@@H]1CN([C@H](C)CO)C(=O)c2cc(C#Cc3ccncc3)cnc2O[C@@H]1CN(C)C(=O)c1ccccc1F,inactive
10,CC(C)NC(=O)Nc1ccc2c(c1)C(=O)N([C@@H](C)CO)C[C@H](C)[C@@H](CN(C)S(=O)(=O)c1cccs1)O2,inactive
11,C[C@@H]1CCCCO[C@@H](CN(C)C(=O)CCC(F)(F)F)[C@@H](C)CN([C@@H](C)CO)C(=O)c2cc(NS(=O)(=O)c3ccc(F)cc3)ccc2O1,inactive
12,COC(=O)[C@@H]1[C@@H](c2ccc(OC)cc2)[C@H](C(=O)OC)S(=O)(=O)CS1(=O)=O,active
13,CC1(C)C=Cc2c(nc3ccccc3c2NCc2ccccc2)C1,active
14,C[C@@H]1CN([C@H](C)CO)C(=O)c2cc(NC(=O)Nc3ccc(C(F)(F)F)cc3)ccc2O[C@@H]1CN(C)Cc1ccncc1,inactive
15,C[N+](C)(C)CCCC[C@@H]1NC(=O)[C@@H]2C[C@H](C(=O)NCCCCCCNC(=O)CS)[C@H](c3ccc(O)cc3)N2C1=O,inactive
16,C[C@H](CO)N1C[C@H](C)[C@@H](CN(C)Cc2ccc(C(F)(F)F)cc2)Oc2ccc(NC(=O)Cc3cn(C)c4ccccc34)cc2CC1=O,inactive
17,C[C@@H]1CN([C@H](C)CO)C(=O)Cc2cc(NC(=O)C3CC3)ccc2O[C@H]1CN(C)Cc1ccc2c(c1)OCO2,inactive
18,CCCCN(CCCC)CC(O)c1cc(Cl)cc2c1-c1ccc(Cl)cc1C2=Cc1ccc(Cl)cc1 (stereo not drawn),active
19,CSc1ccc(-c2nnn(CC(N)=O)n2)cc1,inactive
20,CN(CC(=O)NC1CCCC1)S(=O)(=O)c1ccc2c(c1)c(=O)n(C)c(=O)n2C,inactive
21,CC(=O)NS(=O)(=O)c1ccc(N)cc1 [listing 1 of 2 here],inactive
22,Cc1cc(C(=O)Nc2cccc3c2O[C@@H](CN(C)Cc2ccncc2)[C@@H](C)CN([C@H](C)CO)C3=O)n(C)n1,inactive
23,C1CCC(C(CC2CCCCN2)C2CCCCC2)CC1.O=C(O)C=CC(=O)O (stereo not drawn),active
24,C[C@@H]1CN([C@H](C)CO)C(=O)Cc2cc(NS(=O)(=O)c3cccs3)ccc2O[C@H]1CN(C)C(=O)Nc1cccc2ccccc12,inactive
25,C[C@@H]1CN([C@H](C)CO)C(=O)Cc2cc(NC(=O)Nc3ccc(C(F)(F)F)cc3)ccc2O[C@H]1CN(C)C(=O)Nc1ccc(C(F)(F)F)cc1,inactive

row,Structure (SMILES),cytotoxicity call
1,Cc1noc(C)c1S(=O)(=O)Nc1ccc2c(c1)CC(=O)N([C@@H](C)CO)C[C@H](C)[C@@H](CN(C)C(=O)Nc1ccccc1)O2,inactive
2,Cl.OC(CCN1CCCCC1)(c1ccccc1)C1CCCCC1 (stereo not drawn),inactive
3,C[C@H]1CN([C@@H](C)CO)C(=O)c2cccc(NC(=O)Nc3ccc(C(F)(F)F)cc3)c2O[C@H]1CN(C)C(=O)NC1CCCCC1,inactive
4,C[C@@H]1CCCCO[C@@H](CN(C)Cc2ccc3c(c2)OCO3)[C@H](C)CN([C@@H](C)CO)C(=O)c2cc(NC(=O)Nc3cccc4ccccc34)ccc2O1,inactive
5,C[C@@H]1CN([C@@H](C)CO)C(=O)c2cc(NC(=O)C3CC3)ccc2O[C@H]1CN(C)S(=O)(=O)c1ccc(Cl)cc1,inactive
6,CC(C)(C)NC(=O)[C@@H]1CN(Cc2cccnc2)CCN1C[C@@H](O)C[C@@H](Cc1ccccc1)C(=O)N[C@@H]1c2ccccc2C[C@@H]1O,inactive
7,C[C@@H]1CN([C@H](C)CO)C(=O)c2cccc(NC(=O)NC3CCCCC3)c2O[C@H]1CN(C)S(=O)(=O)c1cn(C)cn1,inactive
8,C[C@@H]1CCCCO[C@H](CN(C)S(=O)(=O)c2ccccc2)[C@H](C)CN([C@@H](C)CO)C(=O)c2cc(NS(=O)(=O)c3cn(C)cn3)ccc2O1,inactive
9,CCOC(=O)CSc1nc(=O)cn[nH]1,inactive
10,O=C(O)c1nn(Cc2ccccc2)nc1C(=O)O,active
11,C[C@@H]1CN([C@@H](C)CO)C(=O)c2cccc(NC(=O)c3cnccn3)c2O[C@@H]1CN(C)S(C)(=O)=O,inactive
12,C[C@H]1[C@H]([Si](C)(C)F)[C@@H](CC(=O)N(CCO)Cc2ccccc2)O[C@]12C(=O)N(c1ccccc1)c1ccccc12,inactive
13,C[C@@H]1CCCCO[C@@H](CN(C)C(=O)C2CCCCC2)[C@H](C)CN([C@H](C)CO)C(=O)c2cc(NS(=O)(=O)c3cccs3)ccc2O1,inactive
14,COc1cccc(S(=O)(=O)N2C[C@@H](O)COC[C@H]3O[C@@H](CC(=O)N4CCN(c5ccccc5)CC4)CC[C@@H]32)c1,inactive
15,COc1ccc(NC(=O)Nc2ccc3c(c2)C(=O)N([C@H](C)CO)C[C@H](C)[C@H](CN(C)S(=O)(=O)c2ccc(F)cc2)OCCCC[C@@H](C)O3)cc1,inactive
16,Cc1ccc(Nc2c(-c3ccccc3)nc3ccccn23)cc1,inactive
17,C[C@@H]1CN([C@H](C)CO)C(=O)Cc2cc(NS(=O)(=O)c3ccc(F)cc3)ccc2O[C@@H]1CN(C)Cc1ccc(-c2ccccc2)cc1,active
18,Cc1ccc(S(=O)(=O)N(C)C[C@H]2Oc3ccc(NS(=O)(=O)c4cccs4)cc3CC(=O)N([C@H](C)CO)C[C@H]2C)cc1,inactive
19,C[C@@H]1CCCCO[C@@H](CN(C)C(=O)Nc2ccccc2)[C@H](C)CN([C@@H](C)CO)C(=O)c2cc(NS(=O)(=O)c3ccc(F)cc3)ccc2O1,inactive
20,CC(=O)NS(=O)(=O)c1ccc(N)cc1 [listing 2 of 2 here],active
21,C=CCC[C@H](Cc1ccc(F)cc1)C(=O)OC[C@@H](NC(=O)[C@@H](CC=C)CC(=O)N[C@@H](CO)Cc1ccccc1)C(C)(C)C,active
22,C[C@H](NC(=O)[C@@H](Cc1ccc2ccccc2c1)NC(=O)[C@@H](C)N)C(=O)N[C@@H](Cc1c[nH]c2ccccc12)C(=O)N[C@H](Cc1ccccc1)C(=O)N[C@@H](CCCCN)C(N)=O,inactive
23,CC(C)NC(=O)Nc1ccc2c(c1)CC(=O)N([C@@H](C)CO)C[C@@H](C)[C@H](CN(C)S(=O)(=O)c1ccc(F)cc1)O2,inactive
24,Cc1ccc(S(=O)(=O)N(C)C[C@H]2Oc3c(NC(=O)Nc4ccc(C(F)(F)F)cc4)cccc3C(=O)N([C@@H](C)CO)C[C@H]2C)cc1,active
25,COC(=O)[C@H]1CN(C)CCC1=O,inactive

row,Structure (SMILES),cytotoxicity call
1,C[C@@H]1CN([C@@H](C)CO)C(=O)c2c(c3ccccc3n2C)-c2ccccc2CO[C@@H]1CN(C)Cc1ccccc1,inactive
2,C[C@@H]1CN([C@@H](C)CO)C(=O)c2cc(NC(=O)CCCN(C)C)ccc2O[C@@H]1CN(C)Cc1ccncc1,inactive
3,COc1cc(O)cc(O)c1C(=O)c1ccccc1,active
4,CC(C)NC(=O)Nc1ccc2c(c1)C(=O)N([C@H](C)CO)C[C@@H](C)[C@@H](CN(C)Cc1ccc(-c3ccccc3)cc1)O2,inactive
5,C[C@H]1O[C@@H](OC[C@H]2O[C@@H](Oc3c(-c4ccc(O)c(O)c4)oc4cc(O)cc(O)c4c3=O)[C@@H](O)[C@@H](O)[C@@H]2O)[C@@H](O)[C@@H](O)[C@@H]1O,inactive
6,CCCC(=O)Nc1ccc(OCC(O)CNC(C)C)c(C(C)=O)c1.Cl (stereo not drawn),inactive
7,C[C@@H]1CN([C@@H](C)CO)C(=O)c2cc(NC(=O)c3ccccc3)ccc2O[C@@H](C)CCCCO[C@@H]1CN(C)S(=O)(=O)c1cccs1,inactive
8,C[C@H]1CN([C@@H](C)CO)C(=O)c2cc(C#CC3(O)CCCC3)cnc2O[C@H]1CN(C)S(=O)(=O)c1cccc(F)c1,inactive
9,CC(C)c1cn(CC[C@@H]2CC[C@H](N)[C@@H](CO)O2)nn1,inactive
10,C[C@H]1CCCCO[C@@H](CN(C)Cc2ccc(C(F)(F)F)cc2)[C@@H](C)CN([C@@H](C)CO)C(=O)c2cc(NC(=O)Nc3ccc4c(c3)OCO4)ccc2O1,inactive
11,CC(C)CC#Cc1ccc2c(c1)O[C@H](CN(C)C(=O)c1ccncc1)[C@H](C)CN([C@H](C)CO)S2(=O)=O,inactive
12,C[C@H]1CCCCO[C@@H](CN(C)C(=O)Nc2ccc(C(F)(F)F)cc2)[C@@H](C)CN([C@@H](C)CO)C(=O)c2cc(NC(=O)Nc3ccc(C(F)(F)F)cc3)ccc2O1,inactive
13,C[C@H](CO)N1C[C@H](C)[C@@H](CN(C)S(=O)(=O)c2cccs2)Oc2ccc(NC(=O)Cn3cnnn3)cc2CC1=O,inactive
14,Cc1ccc(CNc2ccc3c(c2)ncn3C2CCCCC2)cc1,inactive
15,CC(C)NC(=O)N(C)C[C@H]1Oc2cc(C#Cc3ccccn3)ccc2S(=O)(=O)N([C@H](C)CO)C[C@@H]1C,inactive
16,COc1ccc(NC(=O)Nc2ccc3c(c2)C(=O)N([C@@H](C)CO)C[C@@H](C)[C@H](CN(C)Cc2ccc(-c4ccccc4)cc2)O3)cc1,active
17,COC1=C(OC)C(=O)C(C/C=C(\C)CC/C=C(\C)CC/C=C(\C)CC/C=C(\C)CC/C=C(\C)CC/C=C(\C)CC/C=C(\C)CC/C=C(\C)CC/C=C(\C)CCC=C(C)C)=C(C)C1=O,inactive
18,Cc1ccc(S(=O)(=O)N(C)C[C@H]2Oc3cc(C#Cc4ccncc4)ccc3S(=O)(=O)N([C@H](C)CO)C[C@H]2C)cc1,active
19,C[C@@H]1CCCCO[C@@H](CN(C)Cc2ccc(C(F)(F)F)cc2)[C@@H](C)CN([C@H](C)CO)C(=O)c2cc(NC(=O)Nc3ccc(C(F)(F)F)cc3)ccc2O1,inactive
20,Cc1noc(C)c1NC(=O)Nc1ccc2c(c1)C(=O)N([C@@H](C)CO)C[C@@H](C)[C@H](CN(C)C(=O)Nc1cccc3ccccc13)O2,inactive
21,Fc1ccc(-c2nc3c4ccccc4c4ccccc4c3[nH]2)cc1,active
22,CC(C)NC(=O)Nc1ccc2c(c1)C(=O)N([C@H](C)CO)C[C@@H](C)[C@H](CN(C)C(=O)Nc1cccc3ccccc13)OCCCC[C@H](C)O2,inactive
23,COc1ccc(NC(=O)Nc2ccc3c(c2)CC(=O)N([C@H](C)CO)C[C@H](C)[C@@H](CN(C)Cc2ccc(Oc4ccccc4)cc2)O3)cc1,inactive
